Results reported in PubChem BioAssay AID720524 (National Center for Advancing Translational Sciences (NCATS), 2013).
The campaign covered roughly 1,400 compounds. About 1,000 (71%) were called active. Roughly 12% stayed inconclusive and do not appear here. Calls follow the shape of the dose curve; as a rule, active = well fitted inhibition curve with a large enough effect; inconclusive = small, poorly fitted or top-dose-only effect; inactive = no such curve, though single readings can be large or run the other way. The set was probably picked from earlier hits. A selection follows. Where a structure was tested more than once in an assay, its records may differ in their call.

Test: Nrf2 qHTS screen for inhibitors: Nrf2 A549 ARE-Fluc Confirmation Assay for Hit Validation; also: nearly all actives have a fitted effect of over 65% in size
Conditions: A549 ARE-firefly luciferase reporter, luminescence; series mostly up to 46.1 µM
Source text: Nrf2 is a transcription factor that maintains cellular redox homoestasis and protects cells from xenobiotics. Nrf2 binds to the antioxidant response element (ARE) to induce gene expression of a broad spectrum of genes that encode for antioxidants. […] Finding a small molecule that act as an inhibitor of Nrf2 function would represent a novel therapeutic target that could lead to improvement in survival of patients undergoing chemo- and/or radio- therapy.
In collaboration with the Biswal laboratory, a cell based, luminescence assay (BugLite) was developed to detect the Nrf2 activity using the A549 ARE_Fluc cells (AID 493153). This assay was coupled with a fluorescence based (CellTiter Fluor) cytotoxicity assay to identify and exclude toxic compounds. This coupled assay was used to evaluate selected compounds for hit validation. The data herein is the result of the BugLite assay where decrease in luminescence signal = inhibition of Nrf2 activation. Inhibition is the desired outcome for this assay.
NIH Chemical Genomics Center [NCGC]
NIH Molecular Libraries Probe Centers Network [MLPCN]
Assay Submitter (PI): Shyam Biswal, Johns Hopkins University
[1] Shibata T., et al., Genetic alteration of Keap1 confers constitutive Nrf2 activation and resistance to chemotherapy in gallbladder cancer. Gastroenterology, 2008.
[2] Sjoblom T., et al., The consensus coding sequences of human breast and colorectal cancers. Science, 2006.
Five uL of cell suspension was dispensed into 1536-well white TC-treated plate using the Kalypsys dispenser to achieve a density of 5000 cells/well in all columns except column 1. The plates were incubated at 37deg C at 5% CO2 for 2 hours before 23 nL of compounds were added with the Kalypsys pin tool equipped with a 1,536-pin array. The control compounds Budesonide and Staurosporine were added at a concentration of 2mM. Budesonide was also added as a 1:10 titration, starting at 200uM, to achieve the dose-response control signal. The plates were incubated for 18-24 hour at 37deg C, 5% CO2 followed by a 5ul addition of 5% FBS OPTI-MEM growing media in column 1 as negative control. One microliter of 5x CellTiter Fluor (Promega) was added to each well and the assay plates were incubated at 37deg C, 5% CO2 for 30 minutes. The fluorescence signal was read using the PerkinElmer ViewLux plate reader (Ex = 405 nm /Em = 525 nm) for a 3 second exposure. After the signal was taken, 3 uL of 3x BugLite was dispensed into all wells. The plates were then incubated at room temperature for 15 minutes. A second ViewLux read (40 sec exposure) was performed to detect the luminescence signal. Cytotoxicity was assessed through the first fluorescent read while biochemical activity against Nrf2 was measured in the luminescent read. The data was normalized to the positive and negative controls.
Potency is read from the fitted curve at half-maximal effect.

Row | Compound | Potency
1 | COCCn1c(SCC(=O)Nc2ccccc2F)nc2c(c1=O)SCC2 | inactive
2 | OCCCNc1nccc(-c2cc(Nc3cccc(Cl)c3)ncn2)n1 | 1.46 µM (active)
3 | Cc1ccc(NC(=O)C2CC(=O)N(c3ccc4c(c3)OCCO4)C2)cc1S(=O)(=O)N1CCCCCC1 (stereo unspecified) | 20.6 µM (active)
4 | C[n+]1ccc(/C=C/c2c[nH]c3ccccc23)cc1 | 1.46 µM (active)
5 | Cc1oc2c(F)c(F)c(F)c(F)c2c1S(=O)(=O)Nc1cccc(C(F)(F)F)c1 | 14.6 µM (active)
6 | Cc1ccc(NS(=O)(=O)c2cccs2)cc1S(=O)(=O)N1CCCCCC1 | inactive
7 | CC(C)(C)c1ccc(Oc2ccc(N)cc2)cc1 | 5.17 µM (active)
8 | CC(=O)Nc1ccc(Nc2c3ccccc3nc3ccccc23)cc1 | 1.64 µM (active)
9 | CCCOc1ccc(Cc2c(Cl)nc(SC)nc2NC)cc1 | 6.51 µM (active)
10 | Cc1c(Cl)cccc1NC(=O)Cn1cc(C(=O)c2cccs2)c2ccccc21 | 5.8 µM (active)
11 | COc1ccc(OC)c(Cc2cnc3nc(N)nc(N)c3c2C)c1 | 9.2 µM (active)
12 | Cc1cccc(N2CCN(C(=O)CCS(=O)(=O)c3ccc4c(c3)NC(=O)C(C)S4)CC2)c1C (stereo unspecified) | 18.4 µM (active)
13 | Cc1ccc(S(=O)(=O)N2C[C@@H]3CCCC[C@@H]3[C@@H](C)[C@H]2c2cn(Cc3ccccc3)c3ccc(F)cc23)cc1 | 5.17 µM (active)
14 | CCC(C)N1C(=O)S/C(=C/c2ccc(Sc3nc4ccccc4[nH]3)o2)C1=O (stereo unspecified) | 20.6 µM (active)
15 | COc1ccc(CCNc2cc(N3CCN(C(=O)c4ccccc4OC)CC3)ccc2[N+](=O)[O-])cc1OC | 4.11 µM (active)
16 | Brc1c(CSc2nncc3ccccc23)nc2ccccn12 | 6.51 µM (active)
17 | COc1ccc(CC(=O)Nc2nc(-c3ccc(F)c(F)c3)cs2)cc1OC | 5.8 µM (active)
18 | COc1ccc(CCNC(=O)c2ccc(CS(=O)(=O)c3ccc(Br)cc3)o2)cc1OC | 14.6 µM (active)
19 | CCOC(=O)c1cnc(-n2nc(C)cc2C)nc1NNc1cc(C)nc(-c2ccccc2)n1 | 5.17 µM (active)
20 | O=C(CC(O)(C(F)(F)F)C(F)(F)F)Nc1ccc(Cl)c(Cl)c1 | 2.59 µM (active)
21 | CCCOc1ccc(C(=O)Nc2ccc3oc(-c4cccc(Cl)c4Cl)nc3c2)cc1 | 16.4 µM (active)
22 | CC(=O)N1c2ccc(S(=O)(=O)N3CCCC(C(=O)Nc4cccc(Cl)c4)C3)cc2CC1C (stereo unspecified) | 11.6 µM (active)
23 | CC(C)Cn1c(N)c(C(=O)COC(=O)CN2C(=O)C3CC=CCC3C2=O)c(=O)n(C)c1=O (stereo unspecified) | 5.8 µM (active)
24 | Cn1nccc1C(=O)NC1CCCc2c1cnn2-c1ccc(F)cc1F (stereo unspecified) | 2.59 µM (active)
25 | O=C(Nc1ccncc1)c1c(F)cccc1F | 10.3 µM (active)
26 | CC(=O)N1c2ccc(S(=O)(=O)N3CCCC(C(=O)NCc4ccc(Cl)cc4)C3)cc2CC1C (stereo unspecified) | 7.31 µM (active)

Row | Compound | Potency
27 | N#CC(C#N)=CN=c1ccn(Cc2ccc(Cl)cc2Cl)cc1 | 4.11 µM (active)
28 | CC1(C)CC(N2CCN(C(c3ccccc3)c3ccccc3)CC2)=CC(=[N+]2CCCCC2)C1 | 4.61 µM (active)
29 | O=c1[nH]c(SCc2cccc(F)c2)nc2ccccc12 | inactive
30 | CN(Cc1cccnc1)C(=O)c1cc(COc2ccc3ncccc3c2)on1 | 5.8 µM (active)
31 | Cc1csc[n+]1CCC1CCCCC1 | 9.2 µM (active)
32 | CC1CCN(S(=O)(=O)c2ccc(NC(=O)C3CC(=O)N(c4ccccc4)C3)cc2)CC1 (stereo unspecified) | inactive
33 | O=C(CCC(=O)N1CCN(S(=O)(=O)c2ccc(Cl)cc2)CC1)NCc1cccc(C(F)(F)F)c1 | 8.2 µM (active)
34 | O=C(Nc1ccc(Br)cn1)C1CCN(S(=O)(=O)c2cccs2)CC1 | 5.8 µM (active)
35 | Cc1ccc(S(=O)(=O)N2CCN(c3ncnc4ccccc34)CC2)cc1 | 7.31 µM (active)
36 | CCNS(=O)(=O)c1ccc(CCC(=O)N2CCN(c3cc(Cl)ccc3C)CC2)cc1 | 23.1 µM (active)
37 | CCCCCCCCn1c2c(c(=N)c3c1CCC3)CCCC2 | 6.51 µM (active)
38 | O/N=C(\C[n+]1ccccc1)c1ccc(Br)cc1 | 6.51 µM (active)
39 | CC(=NNC(=S)N1CCCCCC1)c1ccccn1 | 2.59 µM (active)
40 | CCCCNc1nc2c(c(=O)n(C)c(=O)n2C)n1Cc1cccc(OC)c1 | 9.2 µM (active)
41 | O=C(CN1C(=O)c2ccccc2S1(=O)=O)N1CCc2ccccc21 | 3.66 µM (active)
42 | O=C1C=C(c2ccnc3cc(Cl)ccc23)C[C@@H](c2ccc3c(c2)OCO3)C1 | 7.31 µM (active)
43 | CC(=O)N1CCCc2cc(S(=O)(=O)N3CCCC(C(=O)N4CCN(c5cccc(Cl)c5)CC4)C3)ccc21 (stereo unspecified) | 7.31 µM (active)
44 | O=C(CSc1nnc2c(n1)[nH]c1ccccc12)NC1CCCCC1 | 2.31 µM (active)
45 | CCCN(c1ccc(C(C)C)cc1)S(=O)(=O)c1c(C)[nH]c(=O)[nH]c1=O | inactive
46 | CC(C)(C)n1ncc2c(=O)n(Cc3ccc(C(=O)c4ccccc4)cc3)cnc21 | 1.3 µM (active)
47 | COc1cccc(-c2nnc(NC(=O)c3ccc(S(=O)(=O)N(CC(C)C)CC(C)C)cc3)o2)c1 | 2.59 µM (active)
48 | CC1(C)O[C@@H]2CC3C4C[C@H](F)C5=CC(=O)C=CC5(C)C4C(O)CC3(C)[C@]2(C(=O)CO)O1 (stereo partly specified) | 0.0082 µM (active)
49 | c1ccc(C(=NNc2nc3ccccc3s2)c2ccccn2)cc1 | 11.6 µM (active)
50 | COc1ccc(C(=O)C[n+]2ccc(N)c(C)c2C)cc1 | 6.51 µM (active)
51 | CCC(C)(C)c1ccc(Oc2ccc(NC(=O)COC(=O)C3=COCCO3)cc2)cc1 | 10.3 µM (active)
